Measurements published in PubChem BioAssay AID1946 (Johns Hopkins Ion Channel Center, 2009).
Hit rate of the full screen: of about 2,400 compounds, about 180 (7.5%) were called active. Many of the other results were omitted from the sample, so actives are more common in it than they were. Values without a mark were called inactive.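 The calls were made as follows: active = readout below zero, meaning a drop past 3 SD under the dofetilide-free negative control mean; inactive = the rest.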

The molecules below were run against Potassium voltage-gated channel subfamily KQT member 2 (Rattus norvegicus) (UniProt O88943) (assay: rat KCNQ2 channel inhibition by compounds alone, confirmation, counter-screen for hERG block protector project, cell-based, CHO, FluxOR thallium flux (AID 1946)). Settings: CHO-KCNQ2 cells, FluxOR thallium flux fluorescence; at 10 µM; stronger effect = lower value; zero marks the 3-SD hit cutoff.
Sequence of Potassium voltage-gated channel subfamily KQT member 2 (Rattus norvegicus) (O88943 whole entry, looked up): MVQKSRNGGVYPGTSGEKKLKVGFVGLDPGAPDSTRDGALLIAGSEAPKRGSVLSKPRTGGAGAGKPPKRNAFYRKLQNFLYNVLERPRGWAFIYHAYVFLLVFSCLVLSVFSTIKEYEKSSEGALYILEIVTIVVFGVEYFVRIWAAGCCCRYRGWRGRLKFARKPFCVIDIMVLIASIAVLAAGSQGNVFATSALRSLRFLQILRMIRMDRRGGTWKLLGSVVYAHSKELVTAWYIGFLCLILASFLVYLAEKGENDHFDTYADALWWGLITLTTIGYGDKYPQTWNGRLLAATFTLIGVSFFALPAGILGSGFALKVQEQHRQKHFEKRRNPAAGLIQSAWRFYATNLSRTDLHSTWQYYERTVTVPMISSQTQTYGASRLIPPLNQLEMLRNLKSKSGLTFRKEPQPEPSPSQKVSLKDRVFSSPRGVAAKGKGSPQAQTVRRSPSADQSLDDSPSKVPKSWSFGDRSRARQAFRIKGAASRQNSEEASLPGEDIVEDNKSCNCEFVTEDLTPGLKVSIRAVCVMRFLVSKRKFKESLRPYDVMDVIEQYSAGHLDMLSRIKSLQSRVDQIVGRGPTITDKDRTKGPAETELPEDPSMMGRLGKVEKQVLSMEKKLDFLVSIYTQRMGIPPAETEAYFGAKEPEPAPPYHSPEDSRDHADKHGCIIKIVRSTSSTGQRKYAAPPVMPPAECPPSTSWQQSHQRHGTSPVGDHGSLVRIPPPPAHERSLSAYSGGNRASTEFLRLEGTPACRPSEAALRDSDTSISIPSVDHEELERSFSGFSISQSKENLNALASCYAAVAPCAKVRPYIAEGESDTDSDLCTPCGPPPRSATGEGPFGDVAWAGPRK
Work on `O=C(NC(=S)N(CCCCO)C1CCCCC1)c1sc2ccccc2c1Cl` yielded an activity change vs negative control of 53.8%. In the case of `COCCN(C(=O)CSc1nnc(C)n1Cc1ccccc1)c1c(N)n(CC(C)C)c(=O)[nH]c1=O`, the activity change vs negative control is reported as 1.8%. In the case of `O=C1CCN(S(=O)(=O)c2ccc(Cl)cc2)CCN1`, the activity change vs negative control is reported as -0.2% (active). With `Cc1cccc(NC(=S)NC(=O)c2ccco2)c1C` the activity change vs negative control was 77.7%. For `O=C(NC(=S)NC1CCCc2ccccc21)c1ccco1` (stereo not drawn), the activity change vs negative control was 28.4%. With `O=C(NC(=S)N1CCN(c2ccc(C(F)(F)F)cc2[N+](=O)[O-])CC1)c1cccs1` the activity change vs negative control was 30.1%. For `O=C(NC(=S)N1CCc2ccccc21)c1ccc(Br)o1`, the activity change vs negative control was 41%. Work on `CCOc1ccc(-c2c(=O)n(O)c3ccccc3[n+]2[O-])cc1` yielded an activity change vs negative control of 83.3%. `COc1cccc(/C=N/Nc2nc3ccccc3[nH]2)c1O` showed an activity change vs negative control of 24.7%. `Cc1c(-c2ccccc2)sc2nc[nH]c(=S)c12` showed an activity change vs negative control of 75%. `CCOC(=O)c1c(NS(C)(=O)=O)sc2c1CCC(C)C2` (stereo not drawn) showed an activity change vs negative control of 40.9%. For `Fc1ccc(N2CCN(c3ccc4c(C(F)(F)F)cc(C(F)(F)F)nc4n3)CC2)cc1`, the activity change vs negative control was -5.3% (active). Work on `C=CCn1c(SCC(=O)NCC2CCCO2)nnc1-c1ccccc1` (stereo not drawn) yielded an activity change vs negative control of 8.9%. `Cc1nn(C)c(C(=O)NC(=S)Nc2ccc([N+](=O)[O-])cc2)c1Cl` was tested, and the activity change vs negative control was 29.3%. Work on `C[n+]1ccccc1/C=C/c1ccc(C#N)cc1` yielded an activity change vs negative control of 17.3%. For `C=CCSC1=C(C#N)C(c2ccccc2)CC(=O)N1` (stereo not drawn), the activity change vs negative control was -8.8% (active). `COc1ccc(C(=O)NNC(=O)C(=O)NC2CCCCC2)cc1` was tested, and the activity change vs negative control was 20.2%. For `CCC(C)N(C(=O)CSc1nnc(NC(C)C)s1)C1CCS(=O)(=O)C1` (stereo not drawn), the activity change vs negative control was -0.9% (active). With `O=C1CSC(=S)N1/N=C/c1cc(Br)ccc1O` the activity change vs negative control was 21.5%. `Oc1c(Cl)cc(Cl)cc1C=Nc1ccc(Br)cc1` gave an activity change vs negative control of 60.6%. `CCCOc1ccc(-c2c(C(=O)N/N=C/c3ccccc3OCC)nnn2-c2nonc2N)cc1` gave an activity change vs negative control of 11.7%. `COc1cc(OC)cc(C(=O)O/N=C(\N)c2cccc(C)c2)c1` gave an activity change vs negative control of 4.9%. In the case of `Cc1cccc(NC(=S)NC(=O)c2ccc(Br)o2)c1`, the activity change vs negative control is reported as 69.7%. In the case of `Cc1ccc(C(=O)NC(C)c2ccc(C)c(C)c2)s1` (stereo not drawn), the activity change vs negative control is reported as 53.7%. `OC(CCN1CCOCC1)c1ccccc1` (stereo not drawn) was tested, and the activity change vs negative control was -2.1% (active). Work on `CCc1c(C)sc(NC(=O)CN2CCN(C(=O)c3ccco3)CC2)c1C(=O)OC` yielded an activity change vs negative control of 44.4%. For `C/C(=N\NC(N)=S)c1cccnc1`, the activity change vs negative control was -3.2% (active). Molecule `Cc1ccc2[nH]c(=O)c(C(c3nnnn3C3CCCC3)N3CCCc4ccccc43)cc2c1` (stereo not drawn) has an activity change vs negative control of 27.9%. `CCCOc1ccc(C2NC(=S)NC(c3ccccc3)=C2C(=O)Nc2ccc(C)cc2)cc1OC` (stereo not drawn) gave an activity change vs negative control of 15.3%. `CCn1cc(C(=O)NCCN(C)C)c(=O)c2cc(F)c(N3CCN(C)CC3)cc21` was tested, and the activity change vs negative control was -0.9% (active). Work on `O=C(NC(=S)Nc1ccccc1F)c1ccc(Br)o1` yielded an activity change vs negative control of 81.1%. `O=C(NC(=S)N1CCCc2ccccc21)c1ccccc1` was tested, and the activity change vs negative control was 21.6%. Molecule `O=c1cc(-c2ccccc2)cc(-c2ccccc2)n1O` has an activity change vs negative control of 72.2%. With `CC1=NN(c2nc(-c3ccccc3)cs2)C(=O)C1N=Nc1ccccc1` (stereo not drawn) the activity change vs negative control was -5% (active). `O=C(NN1C(=O)C2C(c3ccccc3)C=CC(c3ccccc3)C2C1=O)c1cccc(Br)c1` (stereo not drawn) was tested, and the activity change vs negative control was 10.8%. `COc1cc(NC(=O)CCCOc2ccc(Cl)cc2Cl)c(C(=O)O)cc1OC` was tested, and the activity change vs negative control was 4.3%. `O=C(Nc1nc(=S)ss1)c1ccc(Cl)cc1Cl` showed an activity change vs negative control of 122%. With `O=C(c1csc(Nc2ccccc2Cl)n1)N1CCCC1` the activity change vs negative control was 0%. In the case of `CC(C)(C)c1ccc(C(=O)NC(=S)N2CCCCCC2)cc1`, the activity change vs negative control is reported as 40.6%. `CC(C)(C)c1cc(-c2n[nH]c(=S)n2-c2ccccc2F)n[nH]1` was tested, and the activity change vs negative control was 39.3%. With `Nn1c(SCC(=O)Nc2ccc(OC(F)F)cc2)nnc1-c1ccco1` the activity change vs negative control was -0.2% (active). In the case of `CCSc1nnc(NC(=O)CC(C)C)s1`, the activity change vs negative control is reported as 10.8%. With `O=C(CN1CCCCCCC1)Nc1cccc(Cl)c1Cl` the activity change vs negative control was -6.4% (active). Molecule `COc1ccc(-c2nc(=S)c3ccc4ccccc4c3[nH]2)cc1` has an activity change vs negative control of 74.5%. `CCC(=O)N(CC)c1nc(-c2ccc(OC)cc2)cs1` showed an activity change vs negative control of 60.4%. Work on `CCNC(=S)Nc1nc2c(cc1C(=O)OCC)CCCC2` yielded an activity change vs negative control of 29.4%. `C=CCn1c(=S)[nH]c2cc(-c3ccccc3)sc2c1=O` showed an activity change vs negative control of 17.5%. With `Cc1c(C)c2ccc(OCC(=O)N[C@@H](Cc3ccccc3)C(=O)O)cc2oc1=O` the activity change vs negative control was 11.8%. In the case of `O=S(=O)(NC(=S)NC1CCCCC1)c1ccc(Br)cc1`, the activity change vs negative control is reported as 36.7%. `O=C(NC(=S)Nc1ccccc1N1CCCC1)c1cccs1` was tested, and the activity change vs negative control was 14.1%. For `COc1cccc([C@@H]2Oc3ccc(OC)cc3C(=O)[C@H]2OC(=O)NCc2ccc3c(c2)OCO3)c1`, the activity change vs negative control was 2.3%. Work on `Cc1ccc(NS(=O)(=O)c2ccc(NC(=O)c3ccccc3C(=O)O)cc2)cc1C` yielded an activity change vs negative control of 10.8%. For `Nc1nc(O)c(N=Nc2ccc(S(N)(=O)=O)cc2)c(=O)[nH]1`, the activity change vs negative control was -2% (active). Work on `Cc1onc(-c2ccccc2)c1C(=O)NC(=S)Nc1sc2c(c1C#N)CCCC2` yielded an activity change vs negative control of 10.5%. `COc1cc(C(=O)Nc2ccc(O)cc2C(=O)O)ccc1OC(C)=O` was tested, and the activity change vs negative control was 3.8%. In the case of `Cc1ccccc1NC(=O)CN1C(=O)S/C(=C\c2ccc(-c3cccc(C(=O)O)c3C)o2)C1=O`, the activity change vs negative control is reported as -1% (active). Molecule `O=c1c(O)c(-c2ccc3c(c2)OCO3)oc2ccccc12` has an activity change vs negative control of 35%. Work on `S=c1[nH]c2cc(-c3ccccc3)ccc2o1` yielded an activity change vs negative control of 114%. `O=C(NC(=S)Nc1ccccn1)c1cc(-c2ccccc2)nc2ccccc12` was tested, and the activity change vs negative control was 19.4%. With `CCc1ccc(C(C)NC(=O)c2ccc(F)cc2)cc1` (stereo not drawn) the activity change vs negative control was 43.4%. With `O=C(NC(=S)N1CCCc2ccccc21)c1ccc(Br)cc1` the activity change vs negative control was 49.6%. Work on `Fc1ccc(NC(=S)Nc2nccs2)cc1` yielded an activity change vs negative control of 16.4%. In the case of `Cc1ccc(S(=O)(=O)Nc2ccc(O)c3ccccc23)c(C)c1`, the activity change vs negative control is reported as -3.3% (active). For `Cc1cc([N+](=O)[O-])ccc1-c1ccc(C2Nc3ccccc3C(=O)N2O)o1` (stereo not drawn), the activity change vs negative control was 24.1%. In the case of `CCN(Cc1ccccc1)C(=S)NC(=O)c1ccccc1Br`, the activity change vs negative control is reported as 96.1%. For `CN(C)c1ccc(NC(=O)CCCc2ccccc2)cc1`, the activity change vs negative control was 29.6%. For `Cc1cccc(N2CCN(C(=O)Cc3c(C(=O)O)[nH]c4ccc(Cl)cc34)CC2)c1C`, the activity change vs negative control was 38.6%. With `Cc1c(-c2ccn[nH]2)cc(NC(=O)c2ccc(Cl)cc2)c(=O)n1N` the activity change vs negative control was -0.8% (active). With `O=C(NCc1cccs1)C1CCC(CNS(=O)(=O)c2cccs2)CC1` (stereo not drawn) the activity change vs negative control was -0.3% (active). Molecule `Cc1ccc(CNC(=O)C2=CCN(S(=O)(=O)c3ccc(C)cc3)CC2)cc1` has an activity change vs negative control of 6.4%. `Cc1nn(-c2ccccc2)c(Cl)c1/C=C1\SC(=S)NC1=O` showed an activity change vs negative control of 81.9%. Work on `COCCn1c(SCC(=O)Nc2cc(C)cc(C)c2)nc2ccccc2c1=O` yielded an activity change vs negative control of 12%. `O=C(NC(=S)Nc1nc2ccc(F)cc2s1)c1ccco1` gave an activity change vs negative control of 82.7%. For `COC(=O)C1=NN(C(=O)c2cccc(Br)c2)C(O)(c2ccc(Cl)cc2)C1` (stereo not drawn), the activity change vs negative control was 158%. `COc1ccc(OCC(=O)NNC(=O)C(=O)Nc2cc(OC)ccc2OC)cc1` was tested, and the activity change vs negative control was 38.9%. In the case of `CCCn1nnnc1NC(=O)c1cc(Cl)ccc1Cl`, the activity change vs negative control is reported as -2% (active). With `CCOC(=O)c1nnn(CC(=O)Nc2ccccc2OC)c1C(=O)OCC` the activity change vs negative control was 7.9%. For `CCc1nc(C)ccc1OCC(=O)N1CCc2c([nH]c3ccccc23)C1c1ccccn1` (stereo not drawn), the activity change vs negative control was -3.7% (active). `COc1ccc(S(=O)(=O)Nc2cccc(-n3cnnn3)c2)cc1` was tested, and the activity change vs negative control was 11.8%. Work on `Cc1ccc(C(=O)NNC(=S)NC(=O)c2ccc(Cl)cc2)cc1` yielded an activity change vs negative control of 0.8%. Molecule `CCOC(=O)c1n[nH]n2c1nc(=S)c1ccccc12` has an activity change vs negative control of 77.4%. `Cc1c(Cl)cccc1NC(=S)N=Nc1c(O)n(CN2CCOCC2)c2ccccc12` was tested, and the activity change vs negative control was 28.6%. For `CC1CCCCC1n1c(=S)[nH]c2ccccc2c1=O` (stereo not drawn), the activity change vs negative control was 28%. For `Cn1nnnc1SCC(=O)NC1CCCc2ccccc21` (stereo not drawn), the activity change vs negative control was -7.8% (active). `COc1cccc(OC)c1OCCOCCN1CCN(C)CC1` was tested, and the activity change vs negative control was 6.8%. In the case of `O=C(Nc1ccsc1C(=O)O)c1ccccc1Cl`, the activity change vs negative control is reported as 14.8%. With `S=c1[nH]cc(Cc2ccccc2)s1` the activity change vs negative control was 25.1%. `COc1ccc(-c2cc(C(=O)N3CCCC3)no2)cc1OC` showed an activity change vs negative control of 24%. Work on `CC(C)CNC(=S)NC(=O)c1ccc(Cl)cc1` yielded an activity change vs negative control of 10.6%. `Cc1ccc(C(=O)CC(=O)c2cccc(F)c2)c(O)c1` gave an activity change vs negative control of 7.2%. Molecule `COc1ccc(NC(=O)N2CCN(c3ccc([N+](=O)[O-])cc3)CC2)cc1OC` has an activity change vs negative control of 8.2%. In the case of `CCCCC(=O)Nc1ccc(NCc2ccc(C)s2)cc1`, the activity change vs negative control is reported as 66.2%. `Cc1ccc2cc(CN(CCCN(C)C)C(=S)NCc3ccccc3)c(=O)[nH]c2c1C` was tested, and the activity change vs negative control was -0.3% (active). Work on `CN(C)S(=O)(=O)c1cccc(C(=O)Nc2cccnc2)c1` yielded an activity change vs negative control of 8%. Work on `COc1ccc(COC(=O)C2CCN(S(=O)(=O)c3cccs3)CC2)cc1` yielded an activity change vs negative control of 9.3%. In the case of `O=C(NC(=S)NCCc1ccc(Cl)cc1)c1ccco1`, the activity change vs negative control is reported as 23.7%. With `CCOC(=O)c1c(NS(=O)(=O)Cc2ccccc2)sc2c1CCCC2` the activity change vs negative control was 62%. In the case of `CC(C)CN1C(=O)/C(=C/c2cccs2)NC1=S`, the activity change vs negative control is reported as 113%. For `COc1cc(C2c3c(n[nH]c3C)C(=O)N2c2ccc(C)cc2)ccc1O` (stereo not drawn), the activity change vs negative control was -5% (active). With `CC(C)OC(=O)CSc1nnc(C2CCCCC2)n1N` the activity change vs negative control was 6%. `Cc1ccc2nsnc2c1S(=O)(=O)Nc1cccc2nsnc12` was tested, and the activity change vs negative control was 27.1%. In the case of `Cc1ccccc1C(=O)c1cn[nH]c1-c1ccccc1O`, the activity change vs negative control is reported as -4.7% (active). Work on `CC(C)N(Cc1ccccc1)C(=S)NC(=O)C1(C)CC1(Cl)Cl` (stereo not drawn) yielded an activity change vs negative control of 53.8%.
